Bioassay records deposited in PubChem by National Center for Advancing Translational Sciences (NCATS).
Only some compounds are listed: those with a hit (about 5.5% of all), similar ones and a draw of the others.
Giardia kill: Giardia lamblia killing; AID 540267; 0.15% of 340,000 active; activity change, % at 7.66 µM, hits read low; Giardia lamblia trophozoite viability; in the data active = activity change below about -80%; inconclusive = between about -30% and that limit;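 also: parasites exposed to compound for two days anaerobically before the ATP read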
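Compounds were tested on trophozoites seeded at 100 cells/well and held 48 hrs at 37 deg C anaerobically. An ATP-based luminescent kit measured the remaining live cells.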
ELG1 DNA repair: blocks ELG1-dependent DNA repair in HEK293T cells; HEK293T ELG1-luciferase reporter, luminescence, 16 h; DNA damage induced by 5-fluorouridine; Potency, µM (highest dose often 46.1 µM), without a hit: at the top dose activity change, negative = inhibition, usual class: inhibitors; 2.3% of 330,000 active; also: potency is read from the fitted curve at half-maximal effect; nearly all actives have a fitted effect of over 55% in size
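Step one: seed 2,000 cells per well. Step two: pin-transfer compound or DMSO alongside 5-fluorouridine. Step three: incubate 16 hr, 37 °C, 5% CO2. Step four: add ONE-Glo, wait 30 min, read luminescence.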
Sfp inh: inhibitors of Bacillus subtilis Sfp phosphopantetheinyl transferase; Potency, µM, without a hit: largest response in the series, negative = inhibition, usual class: inhibitors; AID 1490; Q9F4F7; Biochemical Sfp PPTase activity, qHTS; 3.5% of 310,000 active;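 also: the enzyme is Sfp with the accession as filed and its product quenches rhodamine fluorescence; potency is read from the fitted curve at half-maximal effect; 0% = enzyme reaction without inhibitor and -100% = no enzyme wells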
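Fluorescence-quenching assay: 15 nM Sfp-PPTase preincubated 15 min at room temperature with compound, then 5 uM rhodamine-CoA and 12.5 uM BHQ-2-labelled YbbR peptide added. Fluorescence (ex 525/em 598 nm) read at start and after 30 min; difference gives rate.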
FBPA coupling cs: inhibits coupling enzyme system, counter-screen for aldolase hits; 0.67% of 290,000 active; coupling enzyme system counterscreen, AmpLite Red fluorescence; activity change, negative = inhibition, % at 58.2 µM, hits read low; in the data active = activity change below about -30%
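Counterscreen of the coupled detection system alone, without aldolase: glyceraldehyde-3-phosphate coupling enzymes plus AmpLite Red readout. Compounds at 57.5 uM final, 10 min RT preincubation, 20 min RT reaction, fluorescence 525/598 nm.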
ELG1 FLuc counter: luciferase inhibition in cell-free luciferin readout for ELG1 hits; AID 624247; 3% of 350 active; shares compounds with ELG1 DNA repair; Potency, µM (top dose mostly 46.1 µM), inactives show top-dose activity change, negative = inhibition, actives largely listed as inhibitors; cell-free firefly luciferase luminescence counter-screen, ViewLux; also: potency is read from the fitted curve at half-maximal effect
ELG1-Luc inh: inhibits ELG1-dependent DNA repair in HEK293T cells, confirmed | HEK293T ELG1-luciferase levels, luminescence; cells co-treated with 5-fluorouridine | 68% of 670 active | Potency, µM (top dose mostly 46.1 µM), for the others: top-dose activity change, negative = inhibition, hits mostly inhibitors | shares compounds with ELG1 DNA repair; also: potency is read from the fitted curve at half-maximal effect; nearly all actives have a fitted effect of over 55% in size
Target sequence (Q96QE3 whole entry, looked up): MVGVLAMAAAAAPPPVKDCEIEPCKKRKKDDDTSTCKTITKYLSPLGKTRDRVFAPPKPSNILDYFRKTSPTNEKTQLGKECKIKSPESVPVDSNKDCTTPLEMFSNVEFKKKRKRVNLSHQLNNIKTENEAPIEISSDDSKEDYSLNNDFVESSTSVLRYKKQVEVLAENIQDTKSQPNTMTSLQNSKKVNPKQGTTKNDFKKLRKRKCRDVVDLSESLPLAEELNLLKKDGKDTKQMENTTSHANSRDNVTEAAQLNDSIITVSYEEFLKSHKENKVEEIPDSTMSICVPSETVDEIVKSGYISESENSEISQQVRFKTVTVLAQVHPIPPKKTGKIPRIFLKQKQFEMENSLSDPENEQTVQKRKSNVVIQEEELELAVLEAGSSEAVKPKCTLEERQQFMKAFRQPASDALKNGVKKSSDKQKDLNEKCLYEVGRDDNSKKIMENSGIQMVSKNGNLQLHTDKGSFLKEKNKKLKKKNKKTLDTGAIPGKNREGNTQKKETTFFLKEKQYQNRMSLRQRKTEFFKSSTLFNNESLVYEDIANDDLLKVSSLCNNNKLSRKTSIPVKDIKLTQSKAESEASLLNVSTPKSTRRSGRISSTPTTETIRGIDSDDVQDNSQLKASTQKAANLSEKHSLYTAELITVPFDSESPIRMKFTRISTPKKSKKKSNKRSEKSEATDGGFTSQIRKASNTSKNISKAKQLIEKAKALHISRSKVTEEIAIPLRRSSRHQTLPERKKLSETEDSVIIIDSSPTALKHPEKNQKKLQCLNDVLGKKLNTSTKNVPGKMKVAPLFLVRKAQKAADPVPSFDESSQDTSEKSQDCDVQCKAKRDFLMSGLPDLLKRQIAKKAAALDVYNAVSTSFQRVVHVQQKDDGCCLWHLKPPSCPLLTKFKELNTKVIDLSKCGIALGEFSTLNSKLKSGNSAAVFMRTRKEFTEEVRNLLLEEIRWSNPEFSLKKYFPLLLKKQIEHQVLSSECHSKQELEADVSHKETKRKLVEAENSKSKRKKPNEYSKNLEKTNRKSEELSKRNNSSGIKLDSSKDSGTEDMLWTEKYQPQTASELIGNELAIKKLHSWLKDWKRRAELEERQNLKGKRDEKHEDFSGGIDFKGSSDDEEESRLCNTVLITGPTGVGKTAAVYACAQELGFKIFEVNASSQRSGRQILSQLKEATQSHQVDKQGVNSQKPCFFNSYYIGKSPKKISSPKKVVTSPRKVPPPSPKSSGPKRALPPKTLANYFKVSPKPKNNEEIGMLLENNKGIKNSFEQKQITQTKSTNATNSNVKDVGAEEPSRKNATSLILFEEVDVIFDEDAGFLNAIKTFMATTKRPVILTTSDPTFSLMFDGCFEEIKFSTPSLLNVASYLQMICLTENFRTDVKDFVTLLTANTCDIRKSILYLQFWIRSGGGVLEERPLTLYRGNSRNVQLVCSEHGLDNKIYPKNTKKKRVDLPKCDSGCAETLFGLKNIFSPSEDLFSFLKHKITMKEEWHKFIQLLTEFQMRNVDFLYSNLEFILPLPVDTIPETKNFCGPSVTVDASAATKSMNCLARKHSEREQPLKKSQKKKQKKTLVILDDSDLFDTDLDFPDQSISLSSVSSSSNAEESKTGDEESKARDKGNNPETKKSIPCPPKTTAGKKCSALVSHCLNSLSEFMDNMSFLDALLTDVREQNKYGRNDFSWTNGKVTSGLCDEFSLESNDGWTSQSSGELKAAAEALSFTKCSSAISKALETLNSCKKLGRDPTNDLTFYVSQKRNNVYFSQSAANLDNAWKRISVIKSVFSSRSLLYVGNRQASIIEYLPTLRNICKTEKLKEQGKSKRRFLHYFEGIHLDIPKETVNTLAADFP
ELG1 MMS Luc: inhibits ELG1-dependent repair under MMS stimulation in HEK293T cells; shares compounds with ELG1 DNA repair; HEK293T luciferase-tagged ELG1 level, MMS stimulated; Potency, µM (highest dose often 46.1 µM), without a hit: at the highest dose activity change, negative = inhibition, usual class: inhibitors; 53% of 670 active; also: potency is read from the fitted curve at half-maximal effect; nearly all actives have a fitted effect of over 60% in size
ELG1 5FU viab: confirmation of ELG1 repair inhibitors: viability with 5FU. shares compounds with ELG1 DNA repair. cell viability with 5-FU, ELG1-dependent repair. Potency, µM (doses to about 46.1 µM), inactives show at the highest dose activity change, negative = viability loss, hits mostly cytotoxic. 670 tested, under 10 active. AID 624250;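 also: ELG1-luc HEK293T cells cotreated with 5-fluorouridine at 10 µM final; potency is read from the fitted curve at half-maximal effect; viability measured 16 h after compound addition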
ELG1 MMS viab: confirmation of ELG1 repair inhibitors: viability with MMS; 33% of 670 active; Cell viability with MMS, ELG1-dependent DNA repair; AID 624251; Potency, µM (titrated, usually from 46.1 µM), without a hit: at the top dose activity change, negative = viability loss, hits mostly cytotoxic; shares compounds with ELG1 DNA repair;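 also: ELG1-luc HEK293T cells co-treated with 10 µM MMS; potency is read from the fitted curve at half-maximal effect; viability read 16 h after compound addition; nearly all actives have a fitted effect of over 60% in size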
ELG1 unstim viab: counter-screen for ELG1 repair inhibitors: unstimulated cell viability | cell viability counter-screen, unstimulated, luminescence | shares compounds with ELG1 DNA repair | Potency, µM (top dose mostly 45.9 µM), without a hit: at the top dose activity change, negative = loss of viability, usual class: cytotoxic | 8% of 900 active | AID 624252;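 also: potency is read from the fitted curve at half-maximal effect; compound exposure lasted 16 hours before reading; nearly all actives have a fitted effect of over 55% in size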
FLuc enzyme: inhibits purified firefly luciferase, counter-screen for ELG1 hits; shares compounds with ELG1 DNA repair; AID 624253; 10% of 350 active; purified firefly luciferase, luminescence counter-screen; Potency, µM (top dose mostly 57.5 µM), inactives show at the top dose activity, negative = inhibition, actives largely listed as inhibitors; also: potency is read from the fitted curve at half-maximal effect
An asterisk follows results filed as active; ? = inconclusive; nt = not tested or not shown. Unless noted, calls follow the shape of the dose curve; as a rule, active = well fitted curve in the direction sought with a large enough effect; inconclusive = small, poorly fitted or top-dose-only effect, or another doubt; inactive = no such curve, though single readings can be large; an effect the other way counts as inactive or inconclusive. Unless noted, % is scaled to controls: 0 for no effect and ±100 for the full control effect.

SMILES | Giardia kill | ELG1 DNA repair | Sfp inh | FBPA coupling cs | ELG1-Luc inh | ELG1 MMS Luc | ELG1 5FU viab | ELG1 MMS viab | ELG1 unstim viab | others
CCCCn1c(N)c(-c2nc3ccccc3o2)c2c([N+](=O)[O-])nn(CC)c(=O)c21 | 3.8 | 2.06µM* | 2.7% | -1.1 | 0.996µM* | 15.6% | ? | -0.8% | -6.2%
CCOC(=O)c1nc(Nc2ccc(C(C)=O)cc2)c2ccccc2n1 | 4.8 | 1.64µM* | 13.3% | 2.8 | 2.81µM* | ? | ? | 6.8% | -11.7%
O=C(NC1CCCC1)c1cc(COc2ccc3ncccc3c2)on1 | -2.3 | 2.31µM* | 14.7% | 0.5 | ? | 2.5µM* | -2.7% | 3.15µM* | ? | ELG1 FLuc counter=-3.0%;FLuc enzyme=?
Cc1ccc(-c2cc(C(=O)NCc3cccs3)no2)cc1 | 12.2 | ? | 2.2% | 6.4 | nt | nt | nt | nt | 9.2% | ELG1 FLuc counter=54.2%;FLuc enzyme=?
COC(=O)C(N)Cc1ccc(O)c(O)c1 (configuration not stated) | 22.9 | 0.7% | -23.5% | -7.2 | nt | nt | nt | nt | nt
COc1cc(-c2cc(C(F)(F)F)n3ncc(C(=O)O)c3n2)cc(OC)c1OC | -2.9 | 4.11µM* | 18.8% | 4.3 | 7.05µM* | 9.7% | ? | ? | 11.6%
COC(=O)[C@@H]1CC[C@H](C)[C@@H](c2ccc(C)cc2)N1C(=O)c1ccc(/C=N\OC[C@@H](O)[C@H]2O[C@H]3OC(C)(C)O[C@H]3[C@@H]2O)cc1 | nt | nt | -2.2% | 2.1 | nt | nt | nt | nt | nt
O=C1C=CC(=O)N1c1ccccc1N1C(=O)C=CC1=O | 7.4 | nt | nt | nt | nt | nt | nt | nt | nt
COc1cccc(-n2c(N)c(C#N)c3ccc([N+](=O)[O-])cc3c2=O)c1 | nt | -24.9% | 14.7% | 0.2 | nt | nt | nt | nt | nt
COc1cccc(CC(NC(C)=O)C(=O)NC2CCN(c3nc(C)cc(C)c3C#N)CC2)c1OC (configuration not stated) | 0.8 | 2.82µM* | 11.8% | 0.3 | 7.91µM* | 2.3% | ? | 2.5% | -4.4%
Cc1cccc(/C=N/NC(=O)c2cccc(Cl)c2)n1 | -4.0 | 8.6% | 4.4% | 0.1 | nt | nt | nt | nt | nt
Cc1ccc(C2CC(C(F)(F)F)n3ncc(C(=O)NCc4ccco4)c3N2)cc1 (configuration not stated) | -15.7 | -20.0% | 14.8% | -0.1 | 28.1µM* | -11.3% | ? | 5.4% | 6.8% | ELG1 FLuc counter=5.3%;FLuc enzyme=-7.9%
COc1ccc(-c2cccc3c2NC(=O)C3=O)cc1OC | 3.3 | 24.9% | nt | nt | nt | nt | nt | nt | nt
COc1ccc(OC)c(NC(=O)CC2Oc3ccccc3NC2=O)c1 (configuration not stated) | 31.2 | ? | 4.4% | -0.9 | nt | nt | nt | nt | nt
O=S(=O)(c1ccc(N2CCN(Cc3ccc4c(c3)OCO4)CC2)nc1)N1CCOCC1 | nt | ? | 7.5% | 6.9 | nt | nt | nt | nt | nt
CCOc1ccc2nc(SCC(=O)NC(=O)NCc3ccco3)sc2c1 | -16.4 | 12.9% | 0.4% | -3.2 | nt | nt | nt | nt | nt
c1coc(CNc2ncnc3[nH]ncc23)c1 | 17.4 | ? | 13.6% | 0.5 | nt | nt | nt | nt | nt
Cn1cnc(Sc2ncnc3nc[nH]c23)c1[N+](=O)[O-] | -5.9 | ? | 39.8µM* | 0.8 | ? | ? | -0.6% | -1.5% | 15.8µM* | ELG1 FLuc counter=0.0%;FLuc enzyme=3.7%
CCOc1ccc2oc(C(=O)Nc3nccs3)c(C)c2c1 | -23.5 | ? | nt | nt | nt | nt | nt | nt | -8.2%
FC(F)(F)c1ccccc1NC(=S)N1CCCC1 | 2.4 | -5.2% | ? | 2.6 | nt | nt | nt | nt | nt
CC1CCc2nc(NC(=O)c3ccc(S(=O)(=O)N4CCCc5ccccc54)cc3)sc2C1 (configuration not stated) | -8.8 | 2.91µM* | 9.4% | -0.6 | ? | 2.5µM* | 7.6% | 2.81µM* | ?
CC(=O)Oc1ccc2c(C)c(CC(=O)N3CCN(C(=O)C4COc5ccccc5O4)CC3)c(=O)oc2c1C (configuration not stated) | 30.8 | ? | 9.6% | 3.3 | 2.5µM* | ? | ? | ? | ? | ELG1 FLuc counter=-4.4%;FLuc enzyme=-6.8%
COc1cccc(C(=O)CN2CCN(S(=O)(=O)c3cccc([N+](=O)[O-])c3)CC2)c1 | -17.8 | 20.9% | -29.9% | -3.6 | nt | nt | nt | nt | nt
Cc1cccc(-n2c(CNC(=O)c3ccc(S(=O)(=O)N4CCCCC4)cc3)n[nH]c2=S)c1 | 3.5 | 0.1% | -1.1% | 1.0 | nt | nt | nt | nt | nt
Cc1nn(-c2ccccc2)c(N2CCCC2)c1/C=N/NC(=O)c1cc(-c2cccnc2)nc2ccccc12 | -14.8 | 4.61µM* | ? | -0.2 | 8.88µM* | 28.1µM* | 6.1% | -11.5% | ?
COc1ccc(S(=O)(=O)N2CCCCC2)cc1NC(=O)c1[nH]c(C)c(C(C)=O)c1C | -1.2 | ? | nt | nt | nt | nt | nt | nt | -19.4%
O=C(c1cc(COc2ccc3ncccc3c2)on1)N1CCCC1 | 33.1 | ? | 9.2% | nt | 40.6% | 12.6µM* | -1.4% | 15.8µM* | ? | ELG1 FLuc counter=25.1%;FLuc enzyme=?
NS(=O)(=O)c1ccc(CNC(=O)c2cc(-c3ccccc3)nc3ccccc23)cc1 | 8.5 | -6.6% | -8.2% | 9.0 | nt | nt | nt | nt | nt
CCCCn1c(N)c(-c2nc3ccccc3o2)c2c([N+](=O)[O-])nn(C)c(=O)c21 | -0.1 | ? | 4.6% | -2.3 | ? | 8.6% | ? | 11.6% | -0.2%
N#C/C(=C(/O)c1ccc([N+](=O)[O-])s1)c1nc2ccccc2[nH]1 | ? | 2.06µM* | 0.5% | 1.0 | ? | 0.791µM* | -10.5% | 0.888µM* | ?
